Assay results reported in publication PMC9911399, “Two distinct binding modes provide the RNA-binding protein RbFox with extraordinary sequence specificity”.
Positions count from the first letter of the chain named. Over roughly 16,000 sequences, “ka relative to ugcaugu” has its median near 0.096; the highest 2% begin near 0.35. The entries come from a sample that favours the highest values as a whole.

T1: RBFOX1 RRM RbFoxmut (Fox-RRM*) (Homo sapiens, UniProt Q9NWB1 109-208, R118D;E147R;N151S;E152T)
T1 sequence: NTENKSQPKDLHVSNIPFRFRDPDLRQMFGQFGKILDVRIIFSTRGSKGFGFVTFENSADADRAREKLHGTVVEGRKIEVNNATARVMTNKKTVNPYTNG

B1: UGCCUAC (DNA:RNA)
RNA: GGGAGACCGGAAUUCAGAUUGUCCUGCCUACUUAAAUCCCGUCGUAGCCACCA
DNA 1: CAATCTGAATTCCGGTCTCCC
DNA 2: TGGTGGCTACGACGGGATT
B2: GGCUUCC (DNA:RNA)
RNA: B1 RNA with U25G, C28U, A30C
DNA 1: CAATCTGAATTCCGGTCTCCC
DNA 2: TGGTGGCTACGACGGGATT
B3: AAAUCUA (DNA:RNA)
RNA: GGGAGACCGGAAUUCAGAUUGUCCAAAUCUAUUAAAUCCCGUCGUAGCCACCA
DNA 1: CAATCTGAATTCCGGTCTCCC
DNA 2: TGGTGGCTACGACGGGATT
B4: ACCACCC (DNA:RNA)
RNA: B3 RNA with A26C, A27C, U28A, U30C, A31C
DNA 1: CAATCTGAATTCCGGTCTCCC
DNA 2: TGGTGGCTACGACGGGATT
B5: UCUGUUU (DNA:RNA)
RNA: B1 RNA with G26C, C27U, C28G, A30U, C31U
DNA 1: CAATCTGAATTCCGGTCTCCC
DNA 2: TGGTGGCTACGACGGGATT
B6: CGUCGUG (DNA:RNA)
RNA: B1 RNA with U25C, C27U, U29G, A30U, C31G
DNA 1: CAATCTGAATTCCGGTCTCCC
DNA 2: TGGTGGCTACGACGGGATT
B7: UGCACCA (DNA:RNA)
RNA: B1 RNA with C28A, U29C, A30C, C31A
DNA 1: CAATCTGAATTCCGGTCTCCC
DNA 2: TGGTGGCTACGACGGGATT
B8: UGCACCG (DNA:RNA)
RNA: B1 RNA with C28A, U29C, A30C, C31G
DNA 1: CAATCTGAATTCCGGTCTCCC
DNA 2: TGGTGGCTACGACGGGATT
B9: CUGCACC (DNA:RNA)
RNA: B1 RNA with U25C, G26U, C27G, U29A, A30C
DNA 1: CAATCTGAATTCCGGTCTCCC
DNA 2: TGGTGGCTACGACGGGATT
B10: UGCACGG (DNA:RNA)
RNA: B1 RNA with C28A, U29C, A30G, C31G
DNA 1: CAATCTGAATTCCGGTCTCCC
DNA 2: TGGTGGCTACGACGGGATT
B11: CUGCACG (DNA:RNA)
RNA: B1 RNA with U25C, G26U, C27G, U29A, A30C, C31G
DNA 1: CAATCTGAATTCCGGTCTCCC
DNA 2: TGGTGGCTACGACGGGATT
B12: UGCACGA (DNA:RNA)
RNA: B1 RNA with C28A, U29C, A30G, C31A
DNA 1: CAATCTGAATTCCGGTCTCCC
DNA 2: TGGTGGCTACGACGGGATT
B13: UGCACGU (DNA:RNA)
RNA: B1 RNA with C28A, U29C, A30G, C31U
DNA 1: CAATCTGAATTCCGGTCTCCC
DNA 2: TGGTGGCTACGACGGGATT
B14: UGCCACG (DNA:RNA)
RNA: B1 RNA with U29A, A30C, C31G
DNA 1: CAATCTGAATTCCGGTCTCCC
DNA 2: TGGTGGCTACGACGGGATT
B15: CCUGCAC (DNA:RNA)
RNA: B1 RNA with U25C, G26C, C27U, C28G, U29C
DNA 1: CAATCTGAATTCCGGTCTCCC
DNA 2: TGGTGGCTACGACGGGATT
B16: GUCUGGU (DNA:RNA)
RNA: B3 RNA with A25G, A26U, A27C, C29G, U30G, A31U
DNA 1: CAATCTGAATTCCGGTCTCCC
DNA 2: TGGTGGCTACGACGGGATT
B17: AAACGGC (DNA:RNA)
RNA: B3 RNA with U28C, C29G, U30G, A31C
DNA 1: CAATCTGAATTCCGGTCTCCC
DNA 2: TGGTGGCTACGACGGGATT
B18: UCAUAGC (DNA:RNA)
RNA: B3 RNA with A25U, A26C, C29A, U30G, A31C
DNA 1: CAATCTGAATTCCGGTCTCCC
DNA 2: TGGTGGCTACGACGGGATT
B19: ACGGCGA (DNA:RNA)
RNA: B3 RNA with A26C, A27G, U28G, U30G
DNA 1: CAATCTGAATTCCGGTCTCCC
DNA 2: TGGTGGCTACGACGGGATT
B20: CUUUAUC (DNA:RNA)
RNA: B3 RNA with A25C, A26U, A27U, C29A, A31C
DNA 1: CAATCTGAATTCCGGTCTCCC
DNA 2: TGGTGGCTACGACGGGATT

target: T1, RBFOX1 RRM RbFoxmut (Fox-RRM*); test: EMSA; HiTS-Eq, 1 nM pool, 10 min; buffer printed only for the single-RNA assays: 10 mM Tris pH 7.5, 150 mM NaCl, 3.4 mM EDTA, 0.001% NP-40, 30 C; settings: tags: His6 N-terminal (pET28a); label: 5' 32P
In short: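 Purified wild-type or mutant RbFox RRM at increasing concentrations was equilibrated with 1 nM of 5′-radiolabelled RNA carrying 7 randomized nucleotides for 10 min in 50 µL. Unbound RNA was separated by 8% native PAGE and sequenced. Relative association constants came from read-count changes of each RNA species compared with the control reaction, normalised to the cognate motif.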

Row | Binder | binding signal
1 | B1 | 0.105 KA relative to UGCAUGU
2 | B2 | 0.142 KA relative to UGCAUGU
3 | B3 | 0.088 KA relative to UGCAUGU
4 | B4 | 0.0531 KA relative to UGCAUGU
5 | B5 | 0.0825 KA relative to UGCAUGU
6 | B6 | 0.156 KA relative to UGCAUGU
7 | B7 | 0.158 KA relative to UGCAUGU
8 | B8 | 0.223 KA relative to UGCAUGU
9 | B9 | 0.141 KA relative to UGCAUGU
10 | B10 | 0.308 KA relative to UGCAUGU
11 | B11 | 0.626 KA relative to UGCAUGU
12 | B12 | 0.368 KA relative to UGCAUGU
13 | B13 | 0.362 KA relative to UGCAUGU
14 | B14 | 0.158 KA relative to UGCAUGU
15 | B15 | 0.09 KA relative to UGCAUGU
16 | B16 | 0.192 KA relative to UGCAUGU
17 | B17 | 0.085 KA relative to UGCAUGU
18 | B18 | 0.116 KA relative to UGCAUGU
19 | B19 | 0.1 KA relative to UGCAUGU
20 | B20 | 0.0598 KA relative to UGCAUGU
